Only some compounds are listed: those with a hit (about 3.1% of all), similar ones and a draw of the others.
Peg3 promoter – reduces Peg3 promoter-driven luciferase expression in HeLa. HeLa PEG-Prom luciferase reporter, luminescence, overnight. inhibition, % at 20 µM. hit rate 1.7% among 360,000. AID 588405;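 active = inhibition of at least 50% at 20 µM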
KKLEB tox – counter-screen for CF NF-kB inhibitors: cytotoxicity; AID 602141; hit rate 0.36% among 360,000; activity change (cytotoxicity), % at 5 µM; KKLEB CF airway cells viability, ATPlite luminescence, overnight; active compounds read low; cells stimulated with P. aeruginosa culture filtrate;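 active = corrected activity change at or below -50% at 5 µM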
HIF-2a inh – inhibitors of HIF-2a. 786-0 RCC cells HIF-2a reporter, luciferase luminescence, overnight. inhibition, % at 18.8 µM. hit rate 0.72% among 360,000. AID 624352;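 active = inhibition of the luminescence signal of 40% or more relative to plate controls, in a single-dose primary screen at 18.75 µM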
CF NFkB block – cystic fibrosis NF-kB activation inhibition; KKLEB NF-kB-GFP reporter, PAF-induced, GFP fluorescence overnight; inhibition, % at 5 µM; hit rate 0.86% among 360,000; AID 588850;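 active = at least 50% inhibition at 5 µM, scaled per plate between neutral and stimulator controls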;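 note: PAF is a Pseudomonas aeruginosa culture filtrate used as stimulus; plate controls were PAF-stimulated DMSO wells for no effect and unstimulated DMSO wells for full effect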
PPC-1+TRAIL kill – kills PPC-1 cancer cells in the presence of TRAIL. PPC-1 cells + TRAIL, ATPLite viability luminescence. cell killing (% activity), % at 4 µM or 5 µM. hit rate 0.41% among 220,000. AID 1443;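 active = cell killing above 50% in the first pass at 4 µM, then a duplicate retest at 5 µM averaging 50% or more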;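 note: plate controls were cells with TRAIL plus DMSO for no effect and medium-only wells lacking cells for full effect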
C8 TRAIL sens – caspase-8 TRAIL sensitization. NB7+C8 cells + TRAIL, ATPlite viability luminescence. inhibition (viability loss, TRAIL sensitization), % at 10 µM. hit rate 1% among 360,000. AID 624354;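 active = compounds causing at least 50% loss of cell viability in the single-dose screen, relative to plate controls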
Mdm2 MdmX conf – Mdm2/MdmX (human) interaction inhibition, confirmed; shares compounds with HIF-2a inh; SaOS-2 split-luciferase Mdm2/MdmX complementation, luminescence; inhibition, % at 8 µM; hit rate 99% among 740;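 active = mean inhibition of the luminescence signal across two replicates at or above 26 percent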
Target sequence (O15151 whole entry, looked up): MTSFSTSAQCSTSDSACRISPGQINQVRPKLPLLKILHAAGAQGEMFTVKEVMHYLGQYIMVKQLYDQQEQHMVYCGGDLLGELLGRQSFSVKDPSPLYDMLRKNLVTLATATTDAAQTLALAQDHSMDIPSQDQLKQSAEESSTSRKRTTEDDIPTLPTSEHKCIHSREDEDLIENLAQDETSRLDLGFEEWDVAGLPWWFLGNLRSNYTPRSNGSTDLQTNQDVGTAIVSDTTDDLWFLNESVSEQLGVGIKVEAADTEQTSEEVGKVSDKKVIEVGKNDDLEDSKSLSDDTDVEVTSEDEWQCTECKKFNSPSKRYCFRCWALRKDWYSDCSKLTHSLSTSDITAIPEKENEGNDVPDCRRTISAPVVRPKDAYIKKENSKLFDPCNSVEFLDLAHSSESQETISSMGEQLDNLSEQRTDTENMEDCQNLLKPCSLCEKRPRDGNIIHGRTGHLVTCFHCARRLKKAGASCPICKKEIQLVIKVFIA
Target sequence (Q00987 whole entry, looked up): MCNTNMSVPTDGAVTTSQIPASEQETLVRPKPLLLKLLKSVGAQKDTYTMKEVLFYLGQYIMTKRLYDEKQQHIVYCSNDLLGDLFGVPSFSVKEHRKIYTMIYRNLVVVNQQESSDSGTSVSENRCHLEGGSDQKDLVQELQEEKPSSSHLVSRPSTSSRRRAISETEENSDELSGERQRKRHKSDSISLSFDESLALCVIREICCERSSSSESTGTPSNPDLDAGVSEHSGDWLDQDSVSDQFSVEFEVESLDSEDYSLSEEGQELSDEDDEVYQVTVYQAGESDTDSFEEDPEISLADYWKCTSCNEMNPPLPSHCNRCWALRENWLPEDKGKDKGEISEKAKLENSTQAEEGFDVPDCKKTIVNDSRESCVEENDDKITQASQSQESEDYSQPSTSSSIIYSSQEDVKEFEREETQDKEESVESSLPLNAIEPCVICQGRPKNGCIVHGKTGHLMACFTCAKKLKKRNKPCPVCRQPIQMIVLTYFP
HIF-2a conf – confirmation of HIF-2a inhibitors; inhibition, % at 18.8 µM; hit rate 56% among 1,800; shares compounds with HIF-2a inh; AID 651580; 786-0 RCC cells, HIF-2a luciferase reporter luminescence, overnight;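 active = mean inhibition across four replicates of at least 40 percent at the single tested concentration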
HIF-1a cs – inhibits HIF-1a reporter, a counter-screen for HIF-2a inhibitors | AID 651589 | MiaPaCa-2 HIF-1a luciferase reporter, desferoxamine, overnight | shares compounds with HIF-2a inh | hit rate 72% among 1,800 | inhibition, % at 18.8 µM;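 active = mean inhibition of the reporter signal across four replicates at the single tested dose of 50% or more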
Numbers without * were called inactive; x = no result shown.

SMILES	Peg3 promoter	KKLEB tox	HIF-2a inh	CF NFkB block	PPC-1+TRAIL kill	C8 TRAIL sens	HIF-2a conf	HIF-1a cs	others
Nn1cnnc1N/N=C/c1ccc(Cl)c([N+](=O)[O-])c1	5	2	11	9	18	-4	x	x
CCc1nc2ccc(C(=O)Nc3cc(-c4ccccc4)ccc3OC)cn2c1N(CCN(C)C)CC1CC1	98*	-20	82*	-4	x	24	9	101*
CC(NC(=O)c1ccco1)C(=O)OCC(=O)N1CCCCCC1 (configuration not stated)	0	1	1	-17	x	-14	x	x
Cc1cc(C)n(C(=O)/C(C#N)=N\Nc2ccccc2[N+](=O)[O-])n1	14	3	7	-19	5	0	x	x
CS(=O)(=O)Nc1cccc2cccnc12	8	-3	2	0	8	-4	x	x
CCC1CCC(C(=O)NC(C(=O)NCCN2CCOCC2)C(C)C)CC1 (configuration not stated)	-7	-2	0	-6	x	-7	x	x
Cc1ccc(C(=O)NC(=C(Cl)Cl)S(=O)(=O)c2ccc(C)cc2)cc1	18	-7	9	-16	-7	0	x	x
Cc1ccc(NC(=O)[C@H](Cc2c[nH]c3ccccc23)NC(=O)[C@@H]2Cc3ccccc3CN2)c(C)c1	-13	-4	-47	-24	x	15	x	x	Mdm2 MdmX conf=98*
Cn1nc(C(F)(F)F)c(-c2ccc(F)cc2)c1NC(=O)c1ccco1	-12	0	20	4	16	8	x	x
COc1cccc(CNC(=O)CCl)c1	-3	-2	11	-16	-2	-4	x	x
Cc1ccc(NC(=O)c2ccc(Cl)c(N3C(=O)C=CC3=O)c2)cc1	101*	-1	49*	28	-7	5	25	-34
CCc1cccc2c(C(=O)CN3C(=O)NC4(CCc5ccccc54)C3=O)c[nH]c12 (configuration not stated)	13	-2	27	-3	x	-23	x	x
Cc1cc(N2CCCCC2)nc(NCc2ccccc2)n1	38	-20	47*	6	15	14	18	60*
O=C(c1ccccc1)c1cc(Cl)ccc1N1C(=O)C=CC1=O	105*	-14	75*	58*	23	2	78*	-11
Cc1ccc(F)cc1-c1cc(C(=O)NCc2cc(C(F)(F)F)cc(C(F)(F)F)c2)[nH]n1	13	2	4	16	x	-1	x	x
O=C(Nc1ccc(N2CCN(C(=O)c3ccc(Cl)cc3)CC2)cc1)c1ccc([N+](=O)[O-])o1	104*	-78*	97*	96*	37	36	87*	107*
CC1CC(C)(C)Nc2ccc(OC(=O)c3ccco3)cc21 (configuration not stated)	-16	5	45*	12	12	34	62*	71*
CC(C(=O)Nc1cccnc1)N1C(=O)c2ccccc2C1=O (configuration not stated)	15	6	19	6	-4	-9	x	x
O=C(Nc1ccc(N2CCOCC2)cc1)c1cnccn1	59*	-4	53*	-15	x	78*	71*	22
Cc1c(Cl)cccc1NS(=O)(=O)c1c(C(=O)N2CCOCC2)c(C)n(C)c1C	-13	3	15	6	x	-11	x	x
COc1ccc(Br)cc1/C=C/C(=O)c1ccc(NC(C)=O)cc1	106*	17	85*	42	4	-26	64*	106*
O=C(N/N=C/c1ccc(N2CCCC2)c([N+](=O)[O-])c1)c1cccnc1	-8	14	-46	-21	1	0	x	x
CNc1c(NS(=O)(=O)c2ccc(C3CCCCC3)cc2)c(=O)oc2ccccc12	15	4	12	3	x	-2	x	x
CC1CCCCC1NC(=O)COC(=O)c1ccc2ncsc2c1 (configuration not stated)	2	-4	-23	0	x	5	x	x
CC(C)C(=O)NC(c1cccc([N+](=O)[O-])c1)c1ccc2cccnc2c1O (configuration not stated)	63*	-9	20	8	x	29	x	x	Mdm2 MdmX conf=88*
SMILES	Peg3 promoter	KKLEB tox	HIF-2a inh	CF NFkB block	PPC-1+TRAIL kill	C8 TRAIL sens	HIF-2a conf	HIF-1a cs	others
Cc1cc(Nc2ccc([N+](=O)[O-])cc2)c2ccccc2n1	11	9	18	-81	x	5	x	x	Mdm2 MdmX conf=103*
Cc1csc(-c2nc3ccccc3n2C(C(=O)Nc2c(C)cccc2C)C2CC2)c1 (configuration not stated)	x	x	1	x	x	-2	x	x
COc1ccc(/C=c2/sc3n(c2=O)C(c2ccccc2OC)C2=C(N=3)c3ccccc3CC2)cc1O (configuration not stated)	41	0	41*	38	-2	18	13	64*
CCCn1c(CC)nc([N+](=O)[O-])c1S(=O)(=O)c1ccccc1	-1	-27	46*	52*	12	10	29	47
Cc1ccc(-c2nc(NC(=O)c3nn(C)cc3[N+](=O)[O-])sc2C)cc1C	109*	-38	66*	23	24	95*	1	105*	Mdm2 MdmX conf=100*
COc1ccc(Cn2nnnc2C(c2cc3cccc(C)c3[nH]c2=O)N2CCN(C)CC2)cc1 (configuration not stated)	12	-5	41*	-24	5	-2	-3	10
Cc1cccc(OCC(O)Cn2c(=N)n(Cc3ccccc3)c3ccccc32)c1 (configuration not stated)	2	-5	16	-4	16	28	x	x
COc1cccc(C=NNC(=O)C(C)SC(C)C(=O)NN=Cc2cccc(OC)c2)c1 (configuration not stated)	6	-5	3	5	x	-17	x	x
CCOCCCNC(=O)c1cc2c(s1)-c1ccccc1SC2	-30	7	-49	-2	x	4	x	x
O=C1OC(c2ccccc2)(c2ccc3cc(O)ccc3c2)c2ccccc21 (configuration not stated)	79*	-19	40*	-1	x	11	19	98*
Cc1nc(SCc2cccc(C(=O)O)c2)nc2c1CCCC2	-48	0	86*	-2	4	0	84*	25
CCc1ccc(-c2cn3nc(C)c(C)nc3n2)cc1	71*	-9	66*	-4	x	56*	91*	84*
c1ccc(-c2sc3ccccc3c2-c2ccc(OCCN3CCOCC3)cc2)cc1	14	-3	11	18	x	21	x	x
COc1cc2oc(=O)cc(-c3ccc(-c4ccc(CO)cc4)cc3)c2c(OC)c1OC	-18	-8	4	75*	x	-3	x	x	Mdm2 MdmX conf=83*
